Compounds with a hit are over-represented: about 2.3% of the library has one in this group of screens.
M1 ag parental: counter-screen for M1 agonists: effect in parental CHO-K1 cells | Fluo-8 calcium fluorescence; scaled to maximal ATP response, vehicle zero | activation, % at 3 µM | 360,000 compounds, 0.48% hits; in the data active = activation above about 15%;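 also: untransfected CHO-K1 host cells lacking M1 receptor as counterscreen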
CHRM1 antagonist: human M1 muscarinic receptor antagonists, primary screen, CHO-K1 cells, Fluo-8 calcium fluorescence, 1536-well; Muscarinic acetylcholine receptor M1 (Homo sapiens), P11229; CHO-K1 hM1, ACh EC80 antagonist; inhibition, % at 3 µM; 360,000 compounds, 1.3% hits; AID 588852, 2011;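 active = percent inhibition above its own plate's cutoff, namely the mean of that plate's compound wells plus 3 SD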;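 also: peak over basal fluorescence ratio during 140 s after agonist addition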
Target sequence (P11229 whole entry, looked up): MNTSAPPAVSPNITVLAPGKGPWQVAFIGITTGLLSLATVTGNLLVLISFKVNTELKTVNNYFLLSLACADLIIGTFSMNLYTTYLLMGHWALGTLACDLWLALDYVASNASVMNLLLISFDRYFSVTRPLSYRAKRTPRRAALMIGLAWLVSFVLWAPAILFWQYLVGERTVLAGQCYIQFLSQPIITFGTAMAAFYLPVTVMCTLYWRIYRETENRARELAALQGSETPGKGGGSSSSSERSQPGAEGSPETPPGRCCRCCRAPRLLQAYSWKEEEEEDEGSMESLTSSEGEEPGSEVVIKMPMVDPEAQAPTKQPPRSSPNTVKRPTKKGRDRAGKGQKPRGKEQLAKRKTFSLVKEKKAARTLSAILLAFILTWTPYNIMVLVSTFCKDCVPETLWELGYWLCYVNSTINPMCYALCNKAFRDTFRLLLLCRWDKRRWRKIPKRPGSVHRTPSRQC
M1 PAM: human M1 muscarinic receptor positive allosteric modulators, primary screen, CHO-K1 cells, Fluo-8 calcium fluorescence, 1536-well; 360,000 compounds, 0.088% hits; CHO-K1 hM1, ACh EC20; 0% = ACh EC20, 100% = maximal ACh; Muscarinic acetylcholine receptor M1 (Homo sapiens), P11229; activation, % at 3 µM; in the data active = activation above about 19%, passing the limit was not always enough
M1 PAM parental: nonselective calcium activators in parental CHO-K1 cells, primary screen, counter-screen for M1 PAM project, cell-based, Fluo-8 calcium fluorescence, full deck, 1536-well; ATP EC20; 0% at ATP EC20, 100% at ATP max; activation, % at 3 µM; 360,000 compounds, 0.02% hits; AID 602247, 2012;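 active = activation above the run cutoff, the mean activation of all test compounds plus 3 SD, cut at about 40% in these data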;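 also: peak over basal fluorescence ratio in a 140 s read after ATP addition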
CHO-K1 Ca antag: M1 antagonist counterscreen hit in parental CHO-K1 cells | ATP-induced calcium, Fluo-8 fluorescence | inhibition, % at 3 µM | 360,000 compounds, 0.6% hits | AID 602250;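 active = inhibition above a per-plate cutoff, the plate's mean sample inhibition plus 3 SD, cut at about 24% in these data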
M1 ag: human M1 muscarinic receptor agonists, primary screen, Fluo-8 calcium fluorescence, CHO-K1 cells, HTS; Muscarinic acetylcholine receptor M1 (Homo sapiens), P11229; CHO-K1 hM1, agonist mode; 0% DMSO, 100% acetylcholine EC100; activation, % at 3 µM; 360,000 compounds, 0.33% hits;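 active = activation above the run's mean compound activation plus 3 SD, cut at about 16% in these data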;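 also: peak over basal fluorescence ratio within a 140 s kinetic read after compound addition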
Of the large screens only hits and unclear results are named; the others gave an inactive call.

Cc1cc(C)cc(N(C(=O)c2csnn2)C(C(=O)NC2CCCCC2)c2ccccn2)c1 (stereo not given)	none
COc1ccccc1N1CCN(C(=O)CCNS(=O)(=O)c2cc(Br)cnc2N)CC1	none
NC(=O)COC(=O)c1ccc(Cl)c(S(=O)(=O)N2CCCCCC2)c1	none
OC(COC(c1ccc(Cl)cc1)c1ccc(Cl)cc1)CN1CCc2ccccc2C1 (stereo not given)	M1 ag parental 16
O=C1N[C@@H](c2ccccc2)COC(=O)[C@H](Cc2ccc(F)cc2)C/C=C\C[C@H]1CC(=O)N(CCO)Cc1ccccc1	none
O=C(CCNS(=O)(=O)c1cccc2nsnc12)NCc1ccccc1Cl	none
COC(=O)CSc1nc(-c2cccs2)ccc1C#N	CHRM1 antagonist 46.9
COc1ccc(CNc2ncc(-c3cccc([N+](=O)[O-])c3)n2C)c(OC)c1OC	CHRM1 antagonist 54
CCN(CC)/C(=N\S(=O)(=O)c1ccc(F)cc1)c1ccccc1	none
CCN(CC)C(=O)CCNS(=O)(=O)c1ccc(C)cc1	CHO-K1 Ca antag 28
COc1cccc(CN(C)C(=O)c2ccc(OCC(=O)Nc3cccc(C(F)(F)F)c3)c(OC)c2)c1	CHRM1 antagonist 40
CCC(C)N1CCNCC1 (stereo not given)	CHO-K1 Ca antag 25
Cc1cccc([C@@H]2C[C@H]3CN(Cc4cccc(Cl)c4)C(=O)[C@]34CCCN24)n1	CHRM1 antagonist 23
COc1ccc(C(=O)N/C(=C\c2ccco2)C(=O)OCc2ccco2)cc1	none
CCOC(=O)C1(CCOc2ccccc2)CCN(Cc2ccc(OC)cc2)CC1	M1 ag parental 18
Cn1c(SCCN2CCCC2)nnc1C1CCN(S(=O)(=O)c2ccc(F)cc2)CC1	CHRM1 antagonist 33
CCCOc1ccc(C(O)(CCC)CCN2CCCCC2)cc1 (stereo not given)	CHRM1 antagonist 66
Cc1ccccc1-n1nnnc1SCC(=O)Nc1ccc(N2CCN(C)CC2)cc1	none
NC(=O)COC(=O)c1cc(-c2cccs2)nn1-c1ccccc1	none
Cc1ccccc1N1CCN(C2CCCN(C(=O)CCC(F)(F)F)C2)CC1 (stereo not given)	none
O=C(NC(=S)NNC(=O)[C@H]1C[C@@H]1c1ccccc1)c1ccc(F)cc1	none
CC1Sc2ccc(S(=O)(=O)N3CCC(C(=O)NCC(C)c4ccccc4)CC3)cc2NC1=O (stereo not given)	M1 ag parental 15, CHRM1 antagonist 46
Cc1nn(C)c(C(=O)N/N=C/c2ccncc2)c1Cl	none
Nc1cc(Oc2ccc(F)cc2F)cc([N+](=O)[O-])c1	none
O=C1C=C(c2cc(F)ccc2F)C[C@@H](c2ccc(F)cc2)C1	none
O=S(=O)(c1ccc2c(c1)C(O)c1ccccc1CC2)C(F)(F)F (stereo not given)	CHRM1 antagonist 30
CCN(CC)C(=O)C1=C(C)N(CCCOC)C(=O)C(CC(=O)NCCCN(C)C)C1 (stereo not given)	none
CC(C)N(C(=S)NCc1ccccc1)C(C)C	CHO-K1 Ca antag 25.9
COc1cccc(NC(=O)CSc2nnc(-c3ccoc3C)n2CC2CCCO2)c1 (stereo not given)	none
O=C(Nc1nnc([C@H]2C[C@H](O)[C@@H](CO)O2)s1)Nc1ccc(F)cc1F	none
Cc1cc(C)n2nc(C(=O)OCC(=O)Nc3cc(S(=O)(=O)N4CCOCC4)ccc3Cl)nc2n1	none
CCOC(=O)C1CCN(C(=O)c2cccnc2)CC1	M1 PAM 27.5
CCOC(=O)C1CCCN(C(=O)Cc2c(C(=O)O)[nH]c3ccccc23)C1 (stereo not given)	CHRM1 antagonist 64, M1 ag 73
CSc1ccc(CN2CCC2(C)C(=O)NCc2cccs2)cc1 (stereo not given)	none
CC1=[N+](C)c2c(ccc3cccnc23)C1(C)C	M1 ag parental 15.8, CHO-K1 Ca antag 34.4
CCOC(=O)N1CCN(C2=Nc3cccc4cccc2c34)CC1	CHRM1 antagonist 83.8
CCN1CCN(CCCNC(=O)c2ccc(/C=C3/Sc4ccccc4N(Cc4ccccc4F)C3=O)cc2)CC1	CHRM1 antagonist 29
COc1ccc(-c2csc(NC(=O)c3nc(-c4ccccc4)oc3C)n2)cc1	CHO-K1 Ca antag 30.8
CSc1ccc(C(=O)N2CCC(n3nccc3NC(=O)C3CC3)CC2)cc1	none
Cc1ccccc1Cn1c(C)nc2ccccc21	CHRM1 antagonist 39.1, CHO-K1 Ca antag 28.6
CCCCn1c(=O)[nH]c2nc3cc(N)ccc3nc2c1=O	M1 ag parental 24, M1 ag 25
Cc1cc(-c2ccc(C)c(S(=O)(=O)NCC3CCN(Cc4cccc(F)c4)CC3)c2)on1	none
COC(=O)[C@@]1(Cc2ccccc2)[C@H]2C(=O)N(C)C(=O)[C@H]2[C@H]2CN=C(SCC(=O)c3ccccc3)N21	CHRM1 antagonist 102
CCC(Oc1ccc(C)cc1)C(=O)Nc1ccc(S(=O)(=O)Nc2nccs2)cc1 (stereo not given)	M1 ag 19
O[Si](CCCN1CCCCC1)(c1ccc(F)cc1)C1CCCCC1 (stereo not given)	CHRM1 antagonist 97
C[C@@H](c1ccccc1)N1C[C@H]2CCCN2c2cc(Br)ccc2S1(=O)=O	none
CCOC(=O)N(C)c1c(CC)nc2c(OCc3ccc(F)c(F)c3)cccn12	none
CCN=C(Nc1cccc(F)c1)SC1CC(=O)N(c2ccc(OC)cc2)C1=O (stereo not given)	none
CCN(CC)c1nc(C=Cc2ccc(N(C)C)cc2)c2nccnc2n1	M1 ag parental 44.6, CHRM1 antagonist 46.2, CHO-K1 Ca antag 44.5, M1 ag 33.4
COc1ccc(C2NC(=O)C(C#N)=C(S)N2c2cccc(C)c2)cc1OC (stereo not given)	M1 ag parental 16
COc1ccc(N(C)S(=O)(=O)c2cccc(C(=O)Nc3ccc4c(c3)OCCO4)c2)cc1	none
COc1cc2c(cc1Cl)/C(=C\CCN(C)C)c1ccccc1S2	CHRM1 antagonist 66
OCCCCNCc1ccc(OCc2ccccc2)cc1	none
Nc1ccc(S(=O)(=O)Nc2nc(-c3ccccc3)cc(-c3ccccc3)n2)cc1	none
COc1ccc(/C=C2\CN(Cc3ccccc3)C/C(=C\c3ccc(OC)cc3OC)C2=O)c(OC)c1	CHRM1 antagonist 29.2
COc1ccccc1N(C)S(=O)(=O)c1ccc(C(=O)NCc2ccccc2CN2CCCC2)cc1	CHRM1 antagonist 36
FC(F)(F)c1cccc(Cc2noc(CN3C[C@@H]4CCC[C@H]3C4)n2)c1	none
CCOC(=S)SCC(=O)Nc1nc(-c2ccccc2)cs1	none
